Screens: PubChem, National Center for Advancing Translational Sciences (NCATS)
Rows were chosen to be rich in hits. Some 9.5% of all compounds tested hit in one or more screens of this group.
RE007 growth inh: less growth of the S. pombe RE007 Vpr strain; 0.21% of 360,000 active; S. pombe RE007 Vpr strain, BacTiter-Glo ATP luminescence, 24 h; Potency, µM (highest dose often 92.2 µM), for inactives: at the top dose activity change, negative = less growth, actives largely listed as inhibitors; active = well fitted falling curve with a large enough effect; inconclusive = small, poorly fitted or top-dose-only effect; inactive = no such curve, though single readings can be large or run the other way; also: % is scaled to controls: 0 for no effect and ±100 for the full control effect; nearly all actives have a fitted effect of over 50% in size
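Fission yeast strain RE007, carrying one chromosomally integrated HIV-1 vpr copy, was seeded at OD 0.01 in PMG+AL medium with 23 nL pinned compound. After 24 h at 30 °C and 99% humidity, viability was read by BacTiter-Glo luminescence.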
Pf growth 96h: P. falciparum growth inhibition at 96 hours; 6.9% of 320,000 active; Potency, µM (series often up to 28.7 µM), for the others: at the top dose activity change, negative = inhibition, actives largely listed as inhibitors; P. falciparum luciferase reporter growth, 96 h; also: % is scaled to controls: 0 for no effect and ±100 for the full control effect
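Readout is luminescence from an integrated firefly luciferase in P. falciparum. Red cells, 2% hematocrit and 0.05% parasitemia final, were cultured with compound through two parasite generations (96 hours) at 37 C, 5% CO2.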
NS1 function inh: influenza NS1 inhibition; Potency, µM (doses to about 46.1 µM), for inactives: at the highest dose activity, positive = more growth; 0.4% of 270,000 active; AID 2326; calls by dose curve; also: actives are rising curves; nearly all actives have a fitted effect of over 50% in size
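Compounds were scored for reversing the slow growth caused by influenza A NS1 in S. cerevisiae, measured by optical density at 600 nm. Assay medium contained 2% galactose at pH 6.0; NS1-free yeast of the same strain were the positive control.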
SARS PLpro yeast: inhibitors of SARS-CoV papain-like protease in yeast | S. cerevisiae expressing SARS-CoV PLpro, growth rescue | AID 485353 | Potency, µM (doses to about 32.9 µM), for inactives: top-dose activity, positive = growth rescue, hits mostly activators | 0.19% of 330,000 active; calls by dose curve; also: 0% is about no effect; nearly all actives have a fitted effect of over 55% in size
Pf growth 48h: inhibits P. falciparum growth in the first generation, 48 h; 5.9% of 310,000 active; Potency, µM (doses to about 28.7 µM), for inactives: at the highest dose activity change, negative = inhibition, usual class: inhibitors; P. falciparum luciferase growth in erythrocytes, 48 h; also: % is scaled to controls: 0 for no effect and ±100 for the full control effect
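Firefly luciferase activity from engineered P. falciparum reports growth; inhibitors lower the luminescent signal. Cultures contained 2% hematocrit erythrocytes at 0.1% final parasitemia.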
* hit, by the source's call; [ ] = another dose, or the depositor's remark. Unless noted, calls follow the shape of the dose curve; as a rule, active = well fitted inhibition curve with a large enough effect; inconclusive = small, poorly fitted or top-dose-only effect, or another doubt; inactive = no such curve, though single readings can be large or run the other way. Potency is read from the fitted curve at half-maximal effect.

Results for CCOc1ccc(Br)cc1/C(C)=N\NC1=NCCN1 ?
RE007 growth inh: -3%; NS1 function inh: -2%; SARS PLpro yeast: -15%; Pf growth 48h: inconclusive

Results for COC(=O)C1CCN(C(=O)CC(NC(=O)C(F)(F)F)c2cccs2)CC1 (stereo unspecified) ?
RE007 growth inh: 0%; Pf growth 96h: 7%; NS1 function inh: 3%; SARS PLpro yeast: 1%; Pf growth 48h: -18%

How did CC(C)(C)NC(=O)CN(C(=O)CN1C(=O)C(=O)c2ccccc21)C(C)(C)C do in these assays?
RE007 growth inh: 8%; Pf growth 96h: 13µM*; SARS PLpro yeast: -6%; Pf growth 48h: 15%

Results for O=C(NCCc1ccc2c(c1)OCO2)Oc1ccccc1 ?
RE007 growth inh: 4%

Results for Oc1cc(NCc2ccc(Cl)cc2)cc2cccnc12 ?
Pf growth 96h: inconclusive; SARS PLpro yeast: -2%; Pf growth 48h: 3.3µM*

What do the screens show for `Oc1cc2c(cc1CN1CCc3ccccc3C1)OCO2`?
RE007 growth inh: 3%; Pf growth 96h: inconclusive; NS1 function inh: 4%; SARS PLpro yeast: 6%; Pf growth 48h: -7%

Results for CN1C(C(=O)N2CCc3ccccc3C2)=CC(c2ccc(F)cc2)=NS1(=O)=O ?
RE007 growth inh: -3%; Pf growth 96h: 64%; NS1 function inh: 19%; SARS PLpro yeast: 1%; Pf growth 48h: -7%

Results for O=C1NC2=C(C(=O)CCC2)C(c2ccccc2Cl)N1 (stereo unspecified) ?
RE007 growth inh: -10%; Pf growth 96h: 2.9µM*; NS1 function inh: 12%; SARS PLpro yeast: 1%; Pf growth 48h: -20%[0.00184 µM]

What do the screens show for `CCc1cccc2c(C(=O)CN3C(=O)NC4(CCc5ccccc54)C3=O)c[nH]c12` (stereo unspecified)?
RE007 growth inh: -2%; Pf growth 96h: inconclusive; SARS PLpro yeast: 0%; Pf growth 48h: inconclusive

What do the screens show for `CCNc1nc(SCC(N)=O)nc2sc3c(c12)CCN(C)C3`?
RE007 growth inh: -16%; Pf growth 96h: 1µM*; NS1 function inh: 5%; SARS PLpro yeast: 0%; Pf growth 48h: inconclusive

Results for Cc1ccc(-c2noc(CN(C(=O)C(c3ccccc3)c3ccccc3)C(C)C)n2)cc1 ?
RE007 growth inh: 5%; Pf growth 96h: inconclusive; NS1 function inh: 13%; SARS PLpro yeast: 24%; Pf growth 48h: inconclusive

How did NS(=O)(=O)c1cc2c(cc1Cl)=NC(CCC(=O)O)=NS=2(=O)O do in these assays?
NS1 function inh: -3%

How did CCN(CC)S(=O)(=O)c1ccc(N2CCOCC2)c(NC(=O)c2ccc(N3CCCC3=O)cc2)c1 do in these assays?
RE007 growth inh: 14%; Pf growth 96h: 15µM*; SARS PLpro yeast: 0%; Pf growth 48h: 7.4µM*

How did COCCNC(=S)N/N=C(\C)c1ccccc1F do in these assays?
RE007 growth inh: -30%; Pf growth 96h: 9.3µM*; SARS PLpro yeast: 2%; Pf growth 48h: inconclusive

Results for Cc1ccc(C2=NN=C(NC(=O)C(F)(F)F)SC2)cc1 ?
RE007 growth inh: 64%; Pf growth 96h: inconclusive; NS1 function inh: -5%; SARS PLpro yeast: -2%; Pf growth 48h: 202%

What do the screens show for `Cc1cc(Nc2ccccc2)nn1C(=O)c1ccccc1`?
RE007 growth inh: 6%; Pf growth 96h: 9.3µM*; NS1 function inh: -191%; SARS PLpro yeast: -29%

Results for CCOc1cc(/C=N/NC(=O)CN2CCOCC2)ccc1OCc1ccccc1 ?
Pf growth 96h: inconclusive; NS1 function inh: -10%; SARS PLpro yeast: -9%; Pf growth 48h: inconclusive

How did Cc1ccc(C(C)C)cc1NC(=O)Nc1ccc([N+](=O)[O-])cc1 do in these assays?
Pf growth 96h: 3.3µM*; NS1 function inh: -118%; SARS PLpro yeast: -12%; Pf growth 48h: 4.1µM*

Results for COc1cccc(-c2cnc(C(O)c3ccc(Cl)c(F)c3)[nH]2)c1 (stereo unspecified) ?
RE007 growth inh: -12%

Results for CCN1/C(=C/C=C/C=C/c2sc3ccccc3[n+]2CC)Sc2ccccc21 ?
Pf growth 96h: 3.4µM*; NS1 function inh: 4%; SARS PLpro yeast: -75%; Pf growth 48h: 3µM*

Results for CCOc1ccccc1NC(=O)C1CCN(S(=O)(=O)c2ccc(OC)c(OC)c2)CC1 ?
RE007 growth inh: 4%; Pf growth 96h: 6.6µM*; NS1 function inh: -12%; SARS PLpro yeast: 2%; Pf growth 48h: -39%

What do the screens show for `CC(=O)N/N=C(\C)CC(=O)NC(C)(C)C`?
RE007 growth inh: 1%; Pf growth 96h: 3.7µM*; SARS PLpro yeast: -2%; Pf growth 48h: 26%

How did COc1ccc(C(=O)C2CCCN(C(=O)C3=CCCC3)C2)c(C)c1 (stereo unspecified) do in these assays?
RE007 growth inh: 18%; Pf growth 96h: inconclusive; NS1 function inh: -2%; SARS PLpro yeast: -3%; Pf growth 48h: -11%

What do the screens show for `O=C(Cc1ccccc1)NC(c1ccco1)c1c(O)ccc2ccccc12` (stereo unspecified)?
RE007 growth inh: -10%; Pf growth 96h: 5%; NS1 function inh: 0%; SARS PLpro yeast: -2%; Pf growth 48h: inconclusive

Results for CC(C)(C)c1cc(NCCCn2ccnc2)n2ncc(-c3ccccc3)c2n1 ?
RE007 growth inh: 9%; Pf growth 96h: inconclusive; NS1 function inh: 0%; SARS PLpro yeast: -3%; Pf growth 48h: inconclusive

What do the screens show for `COCCNC(=O)c1c(NC(=O)c2ccc(Br)o2)n(Cc2ccccc2)c2nc3ccccc3nc12`?
RE007 growth inh: -3%; Pf growth 96h: inconclusive; NS1 function inh: inconclusive; SARS PLpro yeast: -9%; Pf growth 48h: 13µM*

How did O=[N+]([O-])c1cccc(NC(=S)Nc2nc(-c3ccc(Cl)cc3Cl)cs2)c1 do in these assays?
Pf growth 96h: 0%; NS1 function inh: 16%; SARS PLpro yeast: 1%; Pf growth 48h: 5.9µM*

How did O=C1NC2(CCCC2)C(=O)N1CC(=O)N(Cc1ccccc1)c1ccccc1 do in these assays?
RE007 growth inh: 32%; Pf growth 96h: 3%; SARS PLpro yeast: 1%; Pf growth 48h: inconclusive

How did CCN(Cc1ccc(O)cc1)CC1CCCN(CCc2cccc(F)c2)C1 (stereo unspecified) do in these assays?
RE007 growth inh: -14%; Pf growth 96h: 12µM*; NS1 function inh: -9%; SARS PLpro yeast: 1%; Pf growth 48h: 2.3µM*

How did COc1ccc(-c2[nH]ncc2CN(C)Cc2nonc2C)c(OC)c1 do in these assays?
RE007 growth inh: 7%; Pf growth 96h: 10µM*; NS1 function inh: 2%; SARS PLpro yeast: -1%; Pf growth 48h: 9%

Results for CC1CCCCN1C(=O)COc1ccccc1F (stereo unspecified) ?
RE007 growth inh: 5%; Pf growth 96h: -3%; NS1 function inh: -1%; SARS PLpro yeast: -1%; Pf growth 48h: 30%
